In paper PMC11006913 one finds binding signal data, which are given here for four sequences.

Common to all, as to assay: PBM; 200 nM protein, PBS
Details in all cases: dsDNA, one strand shown

Assay [1] deals with HESX1 (Homo sapiens, UniProt Q9UBX0 95-180, R165K).
The target of assay [2] is SHOX (Homo sapiens, UniProt O15266 103-189).
In assay [3] the target is ALX4 (Homo sapiens, UniProt Q9H161 200-286).
Assay [4] concerns the target PRRX1 (Homo sapiens, UniProt P54821 80-166, F113S).
The target in assay [5] is ALX4 (Homo sapiens, UniProt Q9H161 200-286, Q225E).
Sequence of ALX4 (Homo sapiens, UniProt Q9H161 200-286, Q225E) (Q9H161 200-286 Q225E): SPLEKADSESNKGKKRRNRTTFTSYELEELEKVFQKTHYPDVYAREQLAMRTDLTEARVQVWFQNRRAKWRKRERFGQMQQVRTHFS
Assay [6] concerns the target HESX1 (Homo sapiens, UniProt Q9UBX0 95-180).
The target in assay [7] is ALX1 (Homo sapiens, UniProt Q15699 118-204, L144V).
Sequence of ALX1 (Homo sapiens, UniProt Q15699 118-204, L144V) (Q15699 118-204 L144V): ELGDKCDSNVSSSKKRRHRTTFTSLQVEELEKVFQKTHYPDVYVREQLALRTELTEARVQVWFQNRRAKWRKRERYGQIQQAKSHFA
The target in assay [8] is SHOX (Homo sapiens, UniProt O15266 103-189, R173C).
Sequence of SHOX (Homo sapiens, UniProt O15266 103-189, R173C) (O15266 103-189 R173C): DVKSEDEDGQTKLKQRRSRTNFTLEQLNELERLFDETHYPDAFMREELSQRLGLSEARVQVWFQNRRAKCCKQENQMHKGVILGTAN
In assay [9] the target is ALX1 (Homo sapiens, UniProt Q15699 118-204, L144R).
Sequence of ALX1 (Homo sapiens, UniProt Q15699 118-204, L144R) (Q15699 118-204 L144R): as the sequence (Q15699 118-204 L144V) above, with V27R counted along it
The target in assay [10] is PROP1 (Homo sapiens, UniProt O75360 56-141).
Sequence of PROP1 (Homo sapiens, UniProt O75360 56-141) (O75360 56-141): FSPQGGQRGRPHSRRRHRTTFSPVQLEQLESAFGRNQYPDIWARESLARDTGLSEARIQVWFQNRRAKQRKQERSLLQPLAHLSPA
For assay [11], the target named is HESX1 (Homo sapiens, UniProt Q9UBX0 95-180, R109Q).
Sequence of HESX1 (Homo sapiens, UniProt Q9UBX0 95-180, R109Q) (Q9UBX0 95-180 R109Q): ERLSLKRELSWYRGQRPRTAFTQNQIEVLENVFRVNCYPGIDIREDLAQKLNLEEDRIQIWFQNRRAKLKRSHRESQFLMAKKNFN
Assay [12] has as its target PROP1 (Homo sapiens, UniProt O75360 56-141, R99H).
The target in the next assay is ALX3 (Homo sapiens, UniProt O95076 139-225, L168Q).
Sequence of ALX3 (O95076 139-225 L168Q): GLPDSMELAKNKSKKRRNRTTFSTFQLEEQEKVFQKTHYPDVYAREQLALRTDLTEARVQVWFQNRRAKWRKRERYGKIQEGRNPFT
For assay [13], the target named is HESX1 (Homo sapiens, UniProt Q9UBX0 95-180, P111T).
Sequence of HESX1 (Homo sapiens, UniProt Q9UBX0 95-180, P111T) (Q9UBX0 95-180 P111T): as the sequence (Q9UBX0 95-180 R109Q) above, with Q15R, P17T counted along it
Assay [14] addresses PROP1 (Homo sapiens, UniProt O75360 56-141, F88S).
Assay [15] deals with HESX1 (Homo sapiens, UniProt Q9UBX0 95-180, F115L).
Sequence of HESX1 (Homo sapiens, UniProt Q9UBX0 95-180, F115L) (Q9UBX0 95-180 F115L): as the sequence (Q9UBX0 95-180 R109Q) above, with Q15R, F21L counted along it
The target of assay [16] is ALX1 (Homo sapiens, UniProt Q15699 118-204).
Sequence of ALX1 (Homo sapiens, UniProt Q15699 118-204) (Q15699 118-204): as the sequence (Q15699 118-204 L144V) above, with V27L counted along it
In assay [17] the target is PRRX1 (Homo sapiens, UniProt P54821 80-166).
Sequence of PRRX1 (Homo sapiens, UniProt P54821 80-166) (P54821 80-166): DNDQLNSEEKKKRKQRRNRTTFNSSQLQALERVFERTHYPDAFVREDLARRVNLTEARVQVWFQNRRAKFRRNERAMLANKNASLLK
Assay [18] concerns the target MSX2 (Homo sapiens, UniProt P35548 130-214, R199I).
Assay [19] has as its target MSX2 (Homo sapiens, UniProt P35548 130-214, F161Y).

Sequence of HESX1 (Homo sapiens, UniProt Q9UBX0 95-180) (Q9UBX0 95-180): as the sequence (Q9UBX0 95-180 R109Q) above, with Q15R counted along it
Sequence of SHOX (Homo sapiens, UniProt O15266 103-189) (O15266 103-189): as the sequence (O15266 103-189 R173C) above, with C71R counted along it
Sequence of HESX1 (Homo sapiens, UniProt Q9UBX0 95-180, R165K) (Q9UBX0 95-180 R165K): as the sequence (Q9UBX0 95-180 R109Q) above, with Q15R, R71K counted along it
Sequence of ALX4 (Homo sapiens, UniProt Q9H161 200-286) (Q9H161 200-286): as the sequence (Q9H161 200-286 Q225E) above, with E26Q counted along it
Sequence of PROP1 (Homo sapiens, UniProt O75360 56-141, F88S) (O75360 56-141 F88S): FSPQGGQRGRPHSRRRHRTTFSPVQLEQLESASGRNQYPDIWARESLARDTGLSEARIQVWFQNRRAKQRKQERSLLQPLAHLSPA
Sequence of PROP1 (Homo sapiens, UniProt O75360 56-141, R99H) (O75360 56-141 R99H): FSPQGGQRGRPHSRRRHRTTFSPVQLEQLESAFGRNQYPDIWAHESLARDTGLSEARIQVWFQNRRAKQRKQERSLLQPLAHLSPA
Sequence of PRRX1 (Homo sapiens, UniProt P54821 80-166, F113S) (P54821 80-166 F113S): as the sequence (P54821 80-166) above, with F34S counted along it
Sequence of MSX2 (Homo sapiens, UniProt P35548 130-214, F161Y) (P35548 130-214 F161Y): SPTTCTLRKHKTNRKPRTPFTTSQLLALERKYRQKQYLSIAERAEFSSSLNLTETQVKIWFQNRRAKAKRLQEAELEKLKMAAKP
Sequence of MSX2 (Homo sapiens, UniProt P35548 130-214, R199I) (P35548 130-214 R199I): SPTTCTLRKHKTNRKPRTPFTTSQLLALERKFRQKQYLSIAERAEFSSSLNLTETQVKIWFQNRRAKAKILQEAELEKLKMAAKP

CAAATTAA: the binding signal is 11.5 upbm affinity estimate (log intensity, higher = more binding, comparable within an allelic series) in the assay with HESX1 [1]; 11.7 upbm affinity estimate (log intensity, higher = more binding, comparable within an allelic series) with SHOX [2]; 13.7 upbm affinity estimate (log intensity, higher = more binding, comparable within an allelic series) in the assay with ALX4 [3]; 11 upbm affinity estimate (log intensity, higher = more binding, comparable within an allelic series) with PRRX1 [4]; 12.9 upbm affinity estimate (log intensity, higher = more binding, comparable within an allelic series) with ALX4 [5]; 11.5 upbm affinity estimate (log intensity, higher = more binding, comparable within an allelic series) with HESX1 [6]. For the same sequence, the binding signal with ALX1 [7] is 11.6 upbm affinity estimate (log intensity, higher = more binding, comparable within an allelic series); with SHOX [8], 9.3 upbm affinity estimate (log intensity, higher = more binding, comparable within an allelic series); with ALX1 [9], 11.1 upbm affinity estimate (log intensity, higher = more binding, comparable within an allelic series); in the assay with PROP1 [10], 11 upbm affinity estimate (log intensity, higher = more binding, comparable within an allelic series); in the assay with HESX1 [11], 8.49 upbm affinity estimate (log intensity, higher = more binding, comparable within an allelic series); with PROP1 [12], 10.7 upbm affinity estimate (log intensity, higher = more binding, comparable within an allelic series). In addition, the binding signal with ALX3 is 10.4 upbm affinity estimate (log intensity, higher = more binding, comparable within an allelic series); with HESX1 [13], 10.1 upbm affinity estimate (log intensity, higher = more binding, comparable within an allelic series); in the assay with PROP1 [14], 7.49 upbm affinity estimate (log intensity, higher = more binding, comparable within an allelic series); in the assay with HESX1 [15], 7.67 upbm affinity estimate (log intensity, higher = more binding, comparable within an allelic series); with ALX1 [16] it was 12.1 upbm affinity estimate (log intensity, higher = more binding, comparable within an allelic series); with PRRX1 [17], 13.2 upbm affinity estimate (log intensity, higher = more binding, comparable within an allelic series).
On to AATTAAGA, for which the binding signal with HESX1 [1] is 11.6 upbm affinity estimate (log intensity, higher = more binding, comparable within an allelic series); with SHOX [2], 11.7 upbm affinity estimate (log intensity, higher = more binding, comparable within an allelic series); with ALX4 [3] it was 13.6 upbm affinity estimate (log intensity, higher = more binding, comparable within an allelic series); with PRRX1 [4], 11.2 upbm affinity estimate (log intensity, higher = more binding, comparable within an allelic series); with ALX4 [5] it was 12.8 upbm affinity estimate (log intensity, higher = more binding, comparable within an allelic series); with HESX1 [6], 11.6 upbm affinity estimate (log intensity, higher = more binding, comparable within an allelic series). Further, the binding signal with ALX1 [7] is 11.7 upbm affinity estimate (log intensity, higher = more binding, comparable within an allelic series); with SHOX [8] it was 9.59 upbm affinity estimate (log intensity, higher = more binding, comparable within an allelic series); with ALX1 [9] it was 11.3 upbm affinity estimate (log intensity, higher = more binding, comparable within an allelic series); with PROP1 [10] it was 11.2 upbm affinity estimate (log intensity, higher = more binding, comparable within an allelic series); with HESX1 [11], 9.03 upbm affinity estimate (log intensity, higher = more binding, comparable within an allelic series); in the assay with PROP1 [12], 10.9 upbm affinity estimate (log intensity, higher = more binding, comparable within an allelic series). In addition, the binding signal with ALX3 is 10.4 upbm affinity estimate (log intensity, higher = more binding, comparable within an allelic series); with HESX1 [13] it was 10.5 upbm affinity estimate (log intensity, higher = more binding, comparable within an allelic series); with PROP1 [14], 7.71 upbm affinity estimate (log intensity, higher = more binding, comparable within an allelic series); with HESX1 [15], 7.79 upbm affinity estimate (log intensity, higher = more binding, comparable within an allelic series); in the assay with ALX1 [16] it was 12.1 upbm affinity estimate (log intensity, higher = more binding, comparable within an allelic series).
Turning to TAATTGGA, the binding signal with HESX1 [1] was 13.4 upbm affinity estimate (log intensity, higher = more binding, comparable within an allelic series); with SHOX [2], 12.6 upbm affinity estimate (log intensity, higher = more binding, comparable within an allelic series); in the assay with ALX4 [3], 14 upbm affinity estimate (log intensity, higher = more binding, comparable within an allelic series); with PRRX1 [4], 11.4 upbm affinity estimate (log intensity, higher = more binding, comparable within an allelic series); in the assay with ALX4 [5], 13.7 upbm affinity estimate (log intensity, higher = more binding, comparable within an allelic series); in the assay with HESX1 [6], 13.3 upbm affinity estimate (log intensity, higher = more binding, comparable within an allelic series). Besides, the binding signal in the assay with MSX2 [18] was 13 upbm affinity estimate (log intensity, higher = more binding, comparable within an allelic series); with ALX1 [7] it was 12 upbm affinity estimate (log intensity, higher = more binding, comparable within an allelic series); with SHOX [8], 9.96 upbm affinity estimate (log intensity, higher = more binding, comparable within an allelic series); in the assay with ALX1 [9], 11.7 upbm affinity estimate (log intensity, higher = more binding, comparable within an allelic series); with PROP1 [10], 11.8 upbm affinity estimate (log intensity, higher = more binding, comparable within an allelic series); with HESX1 [11], 9.97 upbm affinity estimate (log intensity, higher = more binding, comparable within an allelic series). In addition, the binding signal with PROP1 [12] was 12 upbm affinity estimate (log intensity, higher = more binding, comparable within an allelic series); with ALX3 it was 10.9 upbm affinity estimate (log intensity, higher = more binding, comparable within an allelic series); in the assay with HESX1 [13] it was 11.9 upbm affinity estimate (log intensity, higher = more binding, comparable within an allelic series); with PROP1 [14], 7.7 upbm affinity estimate (log intensity, higher = more binding, comparable within an allelic series); with MSX2 [19] it was 13.6 upbm affinity estimate (log intensity, higher = more binding, comparable within an allelic series); in the assay with HESX1 [15] it was 8.04 upbm affinity estimate (log intensity, higher = more binding, comparable within an allelic series). Also, the binding signal with ALX1 [16] was 12.7 upbm affinity estimate (log intensity, higher = more binding, comparable within an allelic series); in the assay with PRRX1 [17] it was 13.4 upbm affinity estimate (log intensity, higher = more binding, comparable within an allelic series).
On to CCGAGCGG, for which the binding signal with HESX1 [1] was 6.41 upbm affinity estimate (log intensity, higher = more binding, comparable within an allelic series); with SHOX [2] it was 6.99 upbm affinity estimate (log intensity, higher = more binding, comparable within an allelic series); in the assay with HESX1 [6], 6.46 upbm affinity estimate (log intensity, higher = more binding, comparable within an allelic series); with SHOX [8], 7.07 upbm affinity estimate (log intensity, higher = more binding, comparable within an allelic series); with HESX1 [11], 6.48 upbm affinity estimate (log intensity, higher = more binding, comparable within an allelic series); with HESX1 [13], 6.49 upbm affinity estimate (log intensity, higher = more binding, comparable within an allelic series). The binding signal in the assay with HESX1 [15] was 6.36 upbm affinity estimate (log intensity, higher = more binding, comparable within an allelic series).
